Only some compounds are listed: those with a hit (about 12% of all), similar ones and a draw of the others.
USP30 block – inhibitors of human USP30 deubiquitinase; purified USP30, Ub-rhodamine cleavage fluorescence; inhibition, % at 25 µM; 5.3% of 47,000 active
USP17 block – inhibitors of human USP17 deubiquitinase; Ubiquitin carboxyl-terminal hydrolase 17-like protein 5 (Homo sapiens), A8MUK1; purified USP17, Ub-rhodamine cleavage fluorescence, 3 h; inhibition, % at 50 µM; 6.5% of 47,000 active
OTUD3 block – inhibitors of human OTUD3 deubiquitinase. OTU domain-containing protein 3 (Homo sapiens), Q5T2D3. purified OTUD3, Ub-rhodamine fluorescence, 2 h. inhibition, % at 25 µM. 0.7% of 47,000 active. AID 1645858, 2021
Target sequence (Q5T2D3 whole entry, looked up, the tested form may be a part): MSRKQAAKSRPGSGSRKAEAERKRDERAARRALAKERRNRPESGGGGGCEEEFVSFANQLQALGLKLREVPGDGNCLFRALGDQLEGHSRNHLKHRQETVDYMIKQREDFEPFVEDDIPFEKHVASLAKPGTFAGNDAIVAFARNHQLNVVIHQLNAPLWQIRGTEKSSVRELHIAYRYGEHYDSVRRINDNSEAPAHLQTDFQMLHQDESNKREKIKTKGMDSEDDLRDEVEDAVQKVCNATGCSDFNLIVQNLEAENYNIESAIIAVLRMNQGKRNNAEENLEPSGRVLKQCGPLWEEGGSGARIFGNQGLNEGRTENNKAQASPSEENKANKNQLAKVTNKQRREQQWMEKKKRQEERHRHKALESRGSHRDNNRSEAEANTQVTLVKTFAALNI
USP28 inh – inhibitors of human USP28 deubiquitinase; inhibition, % at 25 µM; AID 1645857, 2021; Ubiquitin carboxyl-terminal hydrolase 28 (Homo sapiens), Q96RU2; purified USP28, Ub-rhodamine cleavage fluorescence, 30 min; 3% of 47,000 active
* = called active by the depositor. No stated cut-off is given here; in the data, active means inhibition above about 30%; inactive means the rest.

How did COc1cc(N2CC[C@@H]3[C@@H]2CCN3S(=O)(=O)C2CC2)ncn1 do in these assays?
USP30 block: -12; OTUD3 block: -2; USP28 inh: 0

How did CCCC(=O)N1CCC2(CC1)NC(=O)N(CCc1ccccc1)C2=O do in these assays?
USP30 block: -1; USP17 block: 4; OTUD3 block: -6; USP28 inh: -1

Results for COc1ccc(CC(=O)NC2CCN(c3ccc(C)cc3)C2=O)cc1 (centres undefined) ?
USP30 block: 17; USP17 block: 38*; OTUD3 block: 14; USP28 inh: 16

Results for COC(=O)c1ccc(CNC(=O)COC(=O)c2cc(-c3ccccc3)nc3ccccc23)cc1 ?
USP30 block: 47*; USP17 block: 9; OTUD3 block: 21; USP28 inh: 9

Results for Cc1ccccc1CNC(=O)C1CCCN(S(=O)(=O)N2CCCCCC2)C1 (centres undefined) ?
USP30 block: 39*; USP17 block: -5; OTUD3 block: 0; USP28 inh: 0

What do the screens show for `COc1ccc(NC(=O)C(C)Oc2cc(C(F)(F)F)c3c(C)nn(C)c3n2)c(OC)c1` (centres undefined)?
USP30 block: 10; USP17 block: 2; OTUD3 block: 6; USP28 inh: 8

What do the screens show for `CCOc1ccccc1CNC(=O)C1CCCN(c2nc3ccccc3[nH]2)C1` (centres undefined)?
USP30 block: 4; USP17 block: 7; OTUD3 block: 11; USP28 inh: 5

What do the screens show for `Cn1c(=O)n(CCN2CCOCC2)c(=O)c2c1nc1n2CCN1c1cccc(Cl)c1`?
USP30 block: 6; USP17 block: -4; OTUD3 block: -7; USP28 inh: -8

How did Cc1nnc(-c2c(S(=O)(=O)NCc3ccc4c(c3)OCO4)c(C)n(C)c2C)o1 do in these assays?
USP30 block: 2; USP17 block: -10; OTUD3 block: 4; USP28 inh: 12

What do the screens show for `CNC(=O)N1CCc2nc3ccccc3n2C(Cc2ccccc2)C1` (centres undefined)?
USP30 block: 18; USP17 block: 5; OTUD3 block: 5; USP28 inh: 9

What do the screens show for `NC(=O)CSc1nnc2ccc(-c3ccc4c(c3)OCO4)nn12`?
USP30 block: 2; USP17 block: 4; OTUD3 block: 3; USP28 inh: 0

How did CCc1noc(-c2ccc(OCC(=O)Nc3cc(C)cc(C)c3)cc2)n1 do in these assays?
USP30 block: 44*; USP17 block: 25; OTUD3 block: 0; USP28 inh: 10

What do the screens show for `Cc1cc(N2CCN(C)CC2)n2nc(CN3CCCCC3C)nc2n1` (centres undefined)?
USP30 block: -18; USP17 block: 39*; OTUD3 block: -4; USP28 inh: -7

Results for Cc1ccc2c(Nc3cccc(F)c3)c(-c3nc(C)no3)cnc2n1 ?
USP30 block: -14; USP17 block: -1; OTUD3 block: -6; USP28 inh: 9

What do the screens show for `CCCc1nc2c(sc3nc4c(cc32)COC(C)(C)C4)c(=O)n1CC(=O)Nc1ccccc1C`?
USP30 block: 0; USP17 block: 62*; OTUD3 block: 9; USP28 inh: 2

What do the screens show for `COc1cc(NC(=O)N2CCCC2c2c(C)noc2C)cc(OC)c1` (centres undefined)?
USP30 block: 0; USP17 block: -8; OTUD3 block: 0; USP28 inh: -5

How did Cc1c(C#N)c2ccccc2n1CC(=O)NCc1ccc2c(c1)OCO2 do in these assays?
USP30 block: 22; USP17 block: 40*; OTUD3 block: -27; USP28 inh: 32*

Results for COc1ccc(-c2c(NC(=O)c3cc(F)cc(F)c3)n[nH]c2C)cc1OC ?
USP30 block: 27; OTUD3 block: 14; USP28 inh: 13

How did CC1OC1C(=O)[C@]1(O)[C@H](C)[C@@H](O)[C@@]23O[C@@]2([C@H](O)c2c(O)cccc2C3=O)[C@H]1O (some centres undefined) do in these assays?
USP30 block: -394; USP17 block: 73*; OTUD3 block: 9; USP28 inh: 8

How did Cc1cc(NCC2CC2)n2nc(Nc3cc(Cl)ccc3C)nc2n1 do in these assays?
USP30 block: 31*; USP17 block: 71*; OTUD3 block: 11; USP28 inh: 11

What do the screens show for `COc1ccc(/C=C2\NC(=O)[C@H]3Cc4ccccc4CN3C2=O)cc1`?
USP30 block: -7; USP17 block: 1; OTUD3 block: 0; USP28 inh: -3

Results for CC1CCN(S(=O)(=O)c2ccc3[nH]cc(C(=O)NCc4ccco4)c(=O)c3c2)CC1 ?
USP30 block: 15; USP17 block: 55*; OTUD3 block: 5; USP28 inh: 20

What do the screens show for `O=C(Nc1ccc(Cl)cc1F)c1cc(-c2ccncc2)n[nH]1`?
USP30 block: 74*; USP17 block: 67*; OTUD3 block: 8; USP28 inh: 25

Results for c1cnc(-c2n[nH]c(C3CCN(C4CCNC4)CC3)n2)cn1 (centres undefined) ?
USP30 block: -6; USP17 block: 54*; OTUD3 block: 3; USP28 inh: 51*

What do the screens show for `O=C(/C=C/c1ccc(Br)cc1)N1CCc2ccccc2C1`?
USP30 block: -9; USP17 block: 35*; OTUD3 block: 2; USP28 inh: 0

How did CCNc1nc(N2CCCCCC2)nc(-n2cnc(SC)n2)n1 do in these assays?
USP30 block: 30*; USP17 block: 11; OTUD3 block: 19; USP28 inh: 20

How did COc1ccccc1OCC(=O)Nc1ccc2c(c1)CCC(=O)N2Cc1ccccc1 do in these assays?
USP30 block: 54*; USP17 block: 14; OTUD3 block: 14; USP28 inh: 15

How did Cc1cccc(NC(=O)NCCc2cn(C)c3ncccc23)c1C do in these assays?
USP30 block: 1; USP17 block: -2; OTUD3 block: 2; USP28 inh: 0

What do the screens show for `CN(CC(=O)Nc1cccc(F)c1)C(=O)c1ccc2c(c1)nnn2C`?
USP30 block: -29; USP17 block: -8; OTUD3 block: -3; USP28 inh: 2

What do the screens show for `O=C(COC(=O)c1ccc2c(c1)OCO2)Nc1ccc2[nH]c(=O)[nH]c2c1`?
USP30 block: 17; USP17 block: 42*; OTUD3 block: 24; USP28 inh: 28

What do the screens show for `CCOC(=O)N1CCC(NC(=O)C2CCCCC2)CC1`?
USP30 block: 15; USP17 block: 10; OTUD3 block: 13; USP28 inh: 14

How did N#Cc1cn2c(nc1-c1ccc(Cl)cc1)nc1ccccc12 do in these assays?
USP30 block: 77*; USP17 block: 94*; OTUD3 block: 61*; USP28 inh: 71*

What do the screens show for `CCn1c(=O)c2nscc2n(CC(=O)Nc2ccc(C)cc2Cl)c1=O`?
USP17 block: 5; OTUD3 block: -1

Results for CC1CCN(CC(=O)N2CCC(c3cc(=O)n4c(n3)CCCCC4)C2)CC1 (centres undefined) ?
USP17 block: -16; OTUD3 block: 0

What do the screens show for `O=C(Nc1cc(-c2cccnc2)no1)c1ccc2c(c1)OCO2`?
USP30 block: 9; USP17 block: 7; OTUD3 block: 7; USP28 inh: 18

Results for COC(=O)c1ccc(COC(=O)c2cc(C)nc3ccccc23)cc1 ?
USP30 block: -10; USP17 block: -2; OTUD3 block: -3; USP28 inh: -5

Bioassay records (PubChem BioAssay)
